Records with an inconclusive call do not appear. Entries that show only a call come without a potency. Calls of active or inactive are those of the source. Calls follow the shape of the dose curve; as a rule, active = well fitted inhibition curve with a large enough effect; inconclusive = small, poorly fitted or top-dose-only effect; inactive = flat fitted curve, though single readings scatter.
Each molecule was assayed against Calcium and integrin-binding protein 1 (Homo sapiens) (UniProt Q99828) (assay: Primary qHTS for Identification of Calcium Integrin Binding Protein 1 (CIB1) Competitor (AID 1508620;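 also: GST tagged CIB1 binding a fluorescein labelled alphaIIb integrin peptide tracer; top concentration of the series differs between compounds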)). Conditions: CIB1-GST / FITC-alphaIIb peptide fluorescence polarization; series mostly up to 114 µM.
Sequence of Calcium and integrin-binding protein 1 (Homo sapiens) (Q99828 whole entry, looked up): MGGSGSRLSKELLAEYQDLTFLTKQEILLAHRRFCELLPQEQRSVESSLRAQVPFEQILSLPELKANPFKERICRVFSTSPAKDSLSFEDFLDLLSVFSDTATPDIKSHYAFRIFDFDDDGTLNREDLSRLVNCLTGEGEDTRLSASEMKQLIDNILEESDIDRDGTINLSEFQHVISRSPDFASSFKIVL
Method in brief: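 Fluorescence polarization competition: CIB1-GST (1 uM final) preincubated with compound 15 min at room temperature, then FITC-labeled alphaIIb peptide (100 nM final) added for another 15 min. Polarization read at Ex 480/Em 540.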
With `CC[C@@H]1C[C@]1(NC(=O)[C@@H]1C[C@@H]2CN1C(=O)[C@H](C(C)(C)C)NC(=O)OCC(C)(C)CCCCc1cccc3c1CN(C3)C(=O)O2)C(=O)NS(=O)(=O)C1CC1` the Potency was “inactive”.
With `CCc1c(Cl)c(O)c(Cl)c(O)c1C(=O)O[C@H]1[C@H](O)[C@H](OC)[C@H](OC/C2=C\C=C\C[C@H](O)/C(C)=C\[C@H](CC)[C@@H](O[C@@H]3OC(C)(C)[C@@H](OC(=O)C(C)C)[C@H](O)[C@@H]3O)/C(C)=C/C(C)=C/C[C@@H]([C@@H](C)O)OC2=O)O[C@@H]1C` the Potency was “inactive”.
`Cc1ccc(C)c(NS(=O)(=O)c2cc(C(=O)Nc3ccccc3-c3ccccc3)ccc2C)c1` was tested, and the Potency was “inactive”.
With `COc1cc2nc(N3CCN(C(=O)COc4c(OC)cccc4C(C)C)CC3)nc(N)c2cc1OC` the Potency was “inactive”.
`CC(C)(O)/C=C/C(=O)[C@](C)(O)[C@H]1[C@H](O)C[C@@]2(C)[C@@H]3CC=C4[C@@H](C[C@H](O[C@@H]5O[C@H](CO)[C@@H](O)[C@H](O)[C@H]5O)C(=O)C4(C)C)[C@]3(C)C(=O)C[C@]12C` was tested, and the Potency was “inactive”.
With `COC(=O)CC(O)CC(O)/C=C/c1c(C)ccc2c1C(OC(C)=O)CC(C)C2` (stereo not drawn) the Potency was “inactive”.
For `CC(=O)O[C@@H]1CC2C(C)(C)C(=O)C=C[C@]2(C)C2CC[C@@]3(C)[C@H](c4ccoc4)OC(=O)[C@H]4O[C@]43[C@@]21C` (stereo partly drawn), the Potency was “inactive”.
In the case of `C/C=C/CCC1Cc2cc(O)c(CCCC)c(O)c2C(=O)O1` (stereo not drawn), the Potency is reported as “inactive”.
With `CC(=O)O[C@H]1C[C@@](O)(C(C)C)[C@@H]2[C@@H](OC(=O)c3ccc(O)cc3)CC(C)=CC[C@@]12C` the Potency was “inactive”.
With `CC(=O)O[C@@H]1[C@@H](O)[C@H](O[C@@H]2[C@@H](O)[C@@H](O)[C@H](O[C@H]3[C@H](O[C@H]4[C@H](O[C@H]5CC[C@@]6(C)C(CC[C@]7(C)C6CC=C6[C@@H]8CC(C)(C)CC[C@]8(C(=O)O)CC[C@]67C)[C@]5(C)CO)O[C@H](CO)[C@@H](O)[C@@H]4O)OC[C@@H](O)[C@@H]3O)O[C@H]2C)OC[C@H]1O` (stereo partly drawn) the Potency was “inactive”.
In the case of `CCn1c(N)c(C(=O)NC)c(=O)c2ccc(C#CC(C)(O)COC)nc21` (stereo not drawn), the Potency is reported as “inactive”.
With `CCCCOc1ccc(S(=O)(=O)n2c(C)nc3ccccc32)cc1` the Potency was “inactive”.
In the case of `CC(CCC1(O)OC2CC3C4CC=C5CC(O[C@@H]6O[C@H](CO)[C@@H](O[C@@H]7O[C@@H](C)[C@H](O)[C@@H](O)[C@H]7O)[C@H](O)[C@H]6O[C@@H]6O[C@@H](C)[C@H](O)[C@@H](O)[C@H]6O)CCC5(C)C4CCC3(C)C2C1C)CO[C@@H]1O[C@H](CO)[C@@H](O)[C@H](O)[C@H]1O` (stereo partly drawn), the Potency is reported as “inactive”.
With `CC(=O)OC1CC(O)(C(C)C)C2C(OC(=O)c3ccc(O)cc3)C=C(C)C(=O)CC12C` (stereo not drawn) the Potency was “inactive”.
`CC(=O)O[C@@H]1CC2C(/C=C(\C)C(=O)[C@@]3(O)C[C@@H](C)[C@H](OC(=O)c4ccccc4)C3/C=C/1C)C2(C)C` (stereo partly drawn) was tested, and the Potency was “inactive”.
With `C/C=C(/C)C(=O)OC1C=C2C3C(C)C(C)C(OC(=O)C(C)C(C)O)CC3(C)CCC2(C)C2(C)CC(OC(C)=O)C3C(C)(C)C(O)C(=O)CC3(C)C12` (stereo not drawn) the Potency was “inactive”.
`CC(=O)OC1C(OC(=O)c2ccccc2)C2C(C)(C)CCC(OC(C)=O)C2(C)C23CCC(C)(C2)C(=O)CC13` (stereo not drawn) was tested, and the Potency was “inactive”.
With `CC(=O)OC(C)(C)/C=C/C(=O)C(C)(O)C1C(O)CC2(C)C3CC=C(C(C)(C)C(=O)O)C(CC(=O)O)C3(C)C(=O)CC12C` (stereo not drawn) the Potency was “inactive”.
`CC(=O)O[C@@H]1[C@H](O[C@@H]2O[C@@H](CO)[C@H](O)[C@H]2O)[C@@H](O[C@@H]2O[C@@H](C)[C@H](O[C@@H]3OC[C@@H](O)[C@H](O)[C@H]3O)[C@@H](O)[C@H]2O)[C@H](OC(=O)[C@]23CCC(C)(C)C[C@H]2C2=CCC4[C@@]5(C)CC[C@H](O[C@@H]6O[C@H](C(=O)O)[C@@H](O)[C@H](O)[C@H]6O[C@@H]6O[C@H](CO)[C@H](O)[C@H](O)[C@H]6O)[C@@](C)(C=O)C5CC[C@@]4(C)[C@]2(C)C[C@H]3O)O[C@@H]1C` (stereo partly drawn) was tested, and the activity change, negative = inhibition was 1.08% [at 12.4 µM] (inactive).
With `C=CC1(C)CC(O)C(C(=C)C(=O)OC)C(O)C1C(=C)CO` (stereo not drawn) the Potency was “inactive”.
For `CC(=O)OC1CCC2(C)C(CCC3(C)C2CC=C2C4C(C)C(C)CCC4(C)CCC23C)C1(C)C(=O)O` (stereo not drawn), the Potency was “inactive”.
In the case of `C=C1CCC[C@]2(C)CC/C(=C(/CO)C(=O)OC)C[C@@H]12`, the Potency is reported as “inactive”.
For `COc1cc(C#N)ccc1S(=O)(=O)Nc1ccc2c(c1)cc(C)c(=O)n2C`, the Potency was “inactive”.
